Source: PMC4336329 (PLoS ONE, 2015)
The whole screen tested about 310,000 compounds, of which about 14,000 (4.5%) showed an effect of 50% or more. The effect is printed as a negative number. The list comes from a sample in which strong results are over-represented; it also holds similar structures and randomly drawn compounds.

These molecules were tested against human ether-à-go-go-related gene (hERG) potassium channel (human, UniProt Q12809) (assay: primary screen, population patch clamp on CHO cells stably expressing hERG; higher = less effect of the substance).
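Note: peak tail current of the secondary pulse compared with the same well before compound.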

Sequence of human ether-à-go-go-related gene (hERG) potassium channel (Q12809 whole entry, looked up): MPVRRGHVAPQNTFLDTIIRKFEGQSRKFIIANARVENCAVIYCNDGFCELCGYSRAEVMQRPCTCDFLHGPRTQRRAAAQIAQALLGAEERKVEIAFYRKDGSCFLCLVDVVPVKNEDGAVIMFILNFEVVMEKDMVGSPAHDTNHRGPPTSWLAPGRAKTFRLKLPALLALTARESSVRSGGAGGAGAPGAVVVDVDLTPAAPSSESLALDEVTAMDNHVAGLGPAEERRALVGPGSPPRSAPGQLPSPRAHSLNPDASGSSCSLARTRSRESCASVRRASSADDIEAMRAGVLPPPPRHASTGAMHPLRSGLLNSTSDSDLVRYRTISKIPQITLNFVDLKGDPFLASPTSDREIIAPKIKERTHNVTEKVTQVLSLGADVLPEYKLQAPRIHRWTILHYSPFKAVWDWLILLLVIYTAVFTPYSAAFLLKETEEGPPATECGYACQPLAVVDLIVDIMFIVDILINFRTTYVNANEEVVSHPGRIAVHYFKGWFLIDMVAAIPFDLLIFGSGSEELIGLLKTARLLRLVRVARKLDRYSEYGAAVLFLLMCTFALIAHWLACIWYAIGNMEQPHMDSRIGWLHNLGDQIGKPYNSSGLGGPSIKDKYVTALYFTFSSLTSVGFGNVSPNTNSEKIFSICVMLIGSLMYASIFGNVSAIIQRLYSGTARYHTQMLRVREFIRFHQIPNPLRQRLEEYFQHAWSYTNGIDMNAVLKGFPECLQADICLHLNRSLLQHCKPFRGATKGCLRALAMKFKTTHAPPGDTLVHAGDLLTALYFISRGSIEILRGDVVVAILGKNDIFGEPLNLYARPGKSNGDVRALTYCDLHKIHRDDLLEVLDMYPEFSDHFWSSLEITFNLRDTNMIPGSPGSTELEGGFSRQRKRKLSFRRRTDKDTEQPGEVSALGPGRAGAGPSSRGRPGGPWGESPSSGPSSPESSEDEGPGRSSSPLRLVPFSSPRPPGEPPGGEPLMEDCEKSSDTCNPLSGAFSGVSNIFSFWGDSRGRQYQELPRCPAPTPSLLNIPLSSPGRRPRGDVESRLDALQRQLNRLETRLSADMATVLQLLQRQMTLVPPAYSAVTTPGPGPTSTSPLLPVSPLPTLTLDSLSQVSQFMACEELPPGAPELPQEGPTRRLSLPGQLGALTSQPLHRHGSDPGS

SMILES | hERG current change (%, negative = inhibition) at 10uM [%]
COc1ccc(S(=O)(=O)N2CCN(CCc3ccccc3)CC2)c(OC)c1 | -25.6
COc1cc(NC(=O)CN2CCN(Cc3ccc4c(c3)OCO4)CC2)cc(OC)c1.O=C(O)C(=O)O | -47
COc1ccc(NC(=O)C(CC(=O)O)Cc2ccc(Cl)cc2)cc1 (centres unmarked) | 11.9
CCOC(=O)CC1COCCN1C(=O)c1ccc2oc(Cc3ccccc3)nc2c1 (centres unmarked) | 1.91
OCCC1CN(Cc2ccccc2O)CCN1CCc1ccccc1 (centres unmarked) | -35.6
COC(=O)[C@@]1(Cc2ccc(F)cc2)[C@H]2c3cc(C(=O)N(C)C)n(Cc4ccc(OC)c(OC)c4)c3C[C@H]2CN1C(=O)c1ccccc1 | -42.6
O=c1c2c3nc4ccccc4nc3n(CC3CCCO3)c2ncn1CCc1ccccc1 (centres unmarked) | -5.67
CCOc1ccccc1CN1CCN(Cc2nc3ccccc3s2)CC1CCO (centres unmarked) | -74.8
O=C(Nc1ccc(/C=C/c2nc3ccccc3o2)cc1)c1cccc(C(F)(F)F)c1 | 0.151
Cl.OC(COc1ccc(Cl)cc1)CN1CCCCC1 (centres unmarked) | -61.9
CCOC(=O)CC(=O)Nc1ccc(Br)cc1C(=O)O | -11.3
Cc1ccccc1N1C(=O)NC(=O)/C(=C\c2cc(C)n(C)c2C)C1=O | -3.79
COc1ccccc1CNC(=O)CN1CCC(n2cnc3cc(F)ccc32)CC1 | -66
CCOC(=O)c1csc(NC(=O)c2ccc(OCC)cc2)n1 | -14.9
Cc1ccc(-c2noc(-c3ccccc3C(=O)N3CCN(C)CC3)n2)cc1 | -51.2
O=C(NC1CCCCC1)N1CCC(n2c(=O)[nH]c3ccccc32)CC1 | 2.34
CCN(CC)c1ccc(CN2CCC(C(=O)NCc3ccc(C)cc3)CC2)cc1.O=C(O)C(=O)O | -65.3
CN(C)CCCN(Cc1cc2cc3c(cc2[nH]c1=O)OCO3)C(=S)Nc1cccc(Cl)c1 | -45.7
O=C(c1ccco1)N1CCN(C(=O)C2CC(=O)N(c3ccccc3)C2)CC1 (centres unmarked) | -41.3
CCOc1ccc(OCC(=O)Nc2ccc(S(=O)(=O)Nc3cc(C)nc(C)n3)cc2)cc1 | 16.4
COc1cc(C(=O)NCCNC(=O)c2ccc(C)nc2)cc(OC)c1OC | 11.8
CN(Cc1ccc(C(F)(F)F)cc1)C(=O)c1ccc(Oc2ccccc2)cc1 | 13.1

SMILES | hERG current change (%, negative = inhibition) at 10uM [%]
Cc1cc(C)n(-c2ccc(C(=O)OCC(=O)Nc3ccc([N+](=O)[O-])cc3)cc2)n1 | -10.6
CCN(CC)CCN1C(=O)C2C3c4ccccc4C(c4ccccc43)C2C1=O (centres unmarked) | -2.51
CCN(Cc1ccccc1)C(=O)CN1C(=O)COc2ccc(S(=O)(=O)NC3CCCC3)cc21 | -54.2
CCn1nc(C(=O)NNC(=O)COc2ccc(OC)cc2)c2ccccc2c1=O | -23.4
O=C(O)C(=O)O.O=C(c1ccccc1)N1CCN(C2CCCCC2)CC1 | -31.9
O=C(CCc1nnc(CCCCc2ccccc2)o1)NCCN1CCCCC1=O | 18.2
O=C(COc1ccc(Cl)cc1)Nc1cccc(-c2ccc3nncn3n2)c1 | -51.9
COC(=O)CCC(=O)NC(=S)Nc1cc(Cl)ccc1Cl | 10.5
CC(C)C[C@H](NC(=O)C1CC(=O)N(c2ccc3c(c2)OCO3)C1)C(=O)NC1CCCCC1 (some centres unmarked) | 22.4
CC(=O)N1CCN(CC(=O)Nc2cccc(S(=O)(=O)N3CCCCCC3)c2)CC1 | -23.3
CC(=O)N1CCc2[nH]c3ccccc3c2C1 | 4.55
COC(=O)c1cc(C(=O)OCC(=O)N(C)C2CCS(=O)(=O)C2)cc([N+](=O)[O-])c1 (centres unmarked) | 7.96
Cc1cccc(NC(=O)CCc2c(C)nn(-c3ccc(N4CCOCC4)nn3)c2C)c1 | 3.98
CCOCCCNC(=O)CCc1nnc2n(CCC(C)C)c(=O)c3ccccc3n12 | -22.5
COc1ccc(S(=O)(=O)NC(CC(=O)N2CCC3(CC2)OCCO3)C(C)C)cc1 (centres unmarked) | 10.9
CC(=O)c1sc(NC(=O)c2cc(=O)c3ccccc3o2)nc1C | 10.1
C=CCC1(CC=C)CCCN1Cc1nc(COc2ccccc2)no1 | -11.5
CCCCOc1ccc(CSc2nnc(C)n2N)cc1[N+](=O)[O-] | -31.5
CCOC(=O)COc1ccc(S(=O)(=O)N2CCN(c3ccc(F)cc3)CC2)cc1 | -60
O=C(CSc1nnc(-c2cccc(S(=O)(=O)N3CCOCC3)c2)n1C1CCCCCC1)NCc1ccccc1 | -17.5
Cc1nc2oc3c(NCC4CCCO4)ncnc3c2c2c1COC(C)(C)C2 (centres unmarked) | -16.6
CCOc1ccc(-c2cc(CCCC(=O)NCc3cccnc3)no2)cc1 | -35
